From PubChem BioAssay
This is a sample that favours compounds with a hit; in the whole collection about 2.3% have one here.
CHO-K1 Ca antag = counter-screen for M1 antagonists: effect in parental CHO-K1 cells; ATP-induced calcium, Fluo-8 fluorescence; inhibition, % at 3 µM; 360,000 compounds, 0.6% hits; AID 602250;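 active = inhibition above a per-plate cutoff, the plate's mean sample inhibition plus 3 SD, cut at about 24% in these data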
M1 PAM parental = nonselective calcium activators in parental CHO-K1 cells, primary screen, counter-screen for M1 PAM project, cell-based, Fluo-8 calcium fluorescence, full deck, 1536-well; ATP EC20; 0% at ATP EC20, 100% at ATP max; activation, % at 3 µM; 360,000 compounds, 0.02% hits; AID 602247, 2012;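 active = activation above the run cutoff, the mean activation of all test compounds plus 3 SD, cut at about 40% in these data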;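 also: peak over basal fluorescence ratio in a 140 s read after ATP addition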
M1 antag = human M1 muscarinic receptor antagonists, primary screen, CHO-K1 cells, Fluo-8 calcium fluorescence, 1536-well; AID 588852, 2011; CHO-K1 hM1, ACh EC80 antagonist; Muscarinic acetylcholine receptor M1 (Homo sapiens), P11229; 360,000 compounds, 1.3% hits; inhibition, % at 3 µM;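 active = percent inhibition above its own plate's cutoff, namely the mean of that plate's compound wells plus 3 SD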;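 also: peak over basal fluorescence ratio during 140 s after agonist addition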
Target sequence (P11229 whole entry, looked up): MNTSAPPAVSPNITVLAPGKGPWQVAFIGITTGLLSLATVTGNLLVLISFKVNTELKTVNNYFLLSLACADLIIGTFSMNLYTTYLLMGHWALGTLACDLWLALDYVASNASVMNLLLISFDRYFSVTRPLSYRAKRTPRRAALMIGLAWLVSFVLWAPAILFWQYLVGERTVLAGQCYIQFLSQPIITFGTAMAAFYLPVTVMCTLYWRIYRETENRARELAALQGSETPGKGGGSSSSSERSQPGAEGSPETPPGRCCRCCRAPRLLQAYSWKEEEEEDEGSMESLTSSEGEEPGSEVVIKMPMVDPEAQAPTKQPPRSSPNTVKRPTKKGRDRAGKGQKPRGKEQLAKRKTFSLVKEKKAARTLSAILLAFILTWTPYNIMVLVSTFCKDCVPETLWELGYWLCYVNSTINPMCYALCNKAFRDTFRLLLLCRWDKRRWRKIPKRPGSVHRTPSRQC
CHO-K1 Ca ag = counter-screen for M1 agonists: effect in parental CHO-K1 cells; 360,000 compounds, 0.48% hits; activation, % at 3 µM; AID 602248, 2012; Fluo-8 calcium fluorescence; scaled to maximal ATP response, vehicle zero; in the data active = activation above about 15%;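 also: untransfected CHO-K1 host cells lacking M1 receptor as counterscreen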
CHRM1 agonist = human M1 muscarinic receptor agonists, primary screen, Fluo-8 calcium fluorescence, CHO-K1 cells, HTS | CHO-K1 hM1, agonist mode; 0% DMSO, 100% acetylcholine EC100 | activation, % at 3 µM | 360,000 compounds, 0.33% hits | AID 588814, 2011;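 active = activation above the run's mean compound activation plus 3 SD, cut at about 16% in these data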;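 also: peak over basal fluorescence ratio within a 140 s kinetic read after compound addition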
CHRM1 PAM = human M1 muscarinic receptor positive allosteric modulators, primary screen, CHO-K1 cells, Fluo-8 calcium fluorescence, 1536-well; activation, % at 3 µM; CHO-K1 hM1, ACh EC20; 0% = ACh EC20, 100% = maximal ACh; 360,000 compounds, 0.088% hits; in the data active = activation above about 19%, passing the limit was not always enough
A number is an active result; i = inactive.

SMILES	CHO-K1 Ca antag	M1 PAM parental	M1 antag	CHO-K1 Ca ag	CHRM1 agonist	CHRM1 PAM
CC(Nc1nc(-c2cccnc2)nc2ccccc12)c1ccccc1 (centres undefined)	i	i	i	17	i	i
CC(c1ccccc1C(O)(c1ccccc1)c1ccccc1)N(C)C (centres undefined)	i	i	i	23.3	i	i
Cc1cccc(NS(=O)(=O)c2ccc(C(=O)NCC(c3ccccc3)N(C)C)cc2)c1C (centres undefined)	i	i	27	i	i	i
CCOC(=O)C1(CC2CC2)CCN(Cc2cn(C)c3ccccc23)CC1	i	i	32	i	i	i
CN(CC(O)COc1ccc(OCC(O)CN(C)C2CCCCC2)cc1)C1CCCCC1 (centres undefined)	i	i	i	i	i	i
CC1Cc2ccccc2N1S(=O)(=O)c1cccc(C(=O)NNC(=O)c2ccccc2F)c1 (centres undefined)	i	i	i	i	i	i
O=C(CN1CCCCC1)Nc1ccccc1	i	i	i	i	i	i
O=[N+]([O-])c1ccc(NC(=S)NCc2ccc(F)cc2)cc1	23.9	i	27.7	i	i	i
CCN(CC)c1ccc(/C=C(\C#N)c2ccccn2)cc1	26	i	i	i	i	i
O=C(COC(=O)CCNS(=O)(=O)c1ccccc1)NC(=O)Cc1ccccc1	i	i	i	i	i	i
O=C(CCC(=O)N1CCN(c2ccc(Cl)c(Cl)c2)CC1)c1ccccc1	i	i	44	i	i	i
c1coc(CSSCc2ccco2)c1	i	i	i	i	i	i
CC1(CCc2ccc3c(c2)OCO3)NCCc2c1[nH]c1ccccc21 (centres undefined)	i	i	i	21	i	i
C[N+]1(CC(O)c2ccccc2)CCCCCC1 (centres undefined)	i	i	i	i	i	i
CN(C)C(CNC(=O)c1ccc(NC(=O)c2cccs2)cc1)c1ccccc1 (centres undefined)	i	i	i	i	i	i
O=C(CCN1C(=O)/C(=C/c2ccccc2)SC1=S)NCCCN1CCOCC1	i	i	i	i	i	i
CN1CCC2(CC1)N=C(c1ccc(F)cc1)C(=S)N2C(=O)c1ccccc1	i	i	44.5	i	i	i
O=C1NC(Cc2ccccc2)c2nc3ccc(Cl)cc3c(=O)n2-c2ncccc21 (centres undefined)	i	i	i	i	i	i
O=S1(=O)C[C@H](N2CCCC2)[C@@H](COCc2ccccc2)N1	25	i	i	i	i	i
CCOC(=O)C1CCN(C(=O)C(=O)Nc2ccc3nc4n(c(=O)c3c2)CCCCC4)CC1	i	i	i	i	i	i
Cc1ccc(Cc2c(-c3cccc(Br)c3)nc3cc(C)c(Br)c(C)n23)cc1	i	i	i	i	i	i
Cc1[nH]c2ccc(C(=O)NCCN3CCOCC3)cc2c1C	i	i	i	i	i	i
Cc1onc(-c2ccccc2)c1C(=O)N(C)CC(=O)Nc1ccc(F)c(F)c1F	i	i	i	i	i	i
CCCc1ccc(OCC(=O)Nc2cc(S(=O)(=O)CC)ccc2O)cc1	i	i	i	16.1	i	i
C/C(=N\O)c1sc(-c2ccccc2)nc1C	i	i	i	19.9	i	i
SMILES	CHO-K1 Ca antag	M1 PAM parental	M1 antag	CHO-K1 Ca ag	CHRM1 agonist	CHRM1 PAM
CCOC(=O)C1(CCOc2ccccc2)CCN(Cc2ccc(C(=O)OC)cc2)CC1	i	i	42.1	i	i	i
Cc1ccccc1N(CC(=O)N/N=C/c1ccc(Cl)cc1)C(=O)c1ccccc1	25.7	i	i	i	i	i
O=C(NCc1ccccc1Cl)C1CCCN(c2ncnc3c2nc2n3CCCCC2)C1 (centres undefined)	i	i	i	i	i	i
CN(C)CCOC1c2ccccc2CCc2ccc3ccccc3c21 (centres undefined)	i	i	53	i	i	i
NC(=O)c1nsc(C(=O)N(c2ccccc2F)C(C(=O)NCc2ccccc2)c2ccc(O)cc2)c1N (centres undefined)	i	i	39.3	i	i	i
CCCc1nnc(SCC(=O)Nc2cccc(C(F)(F)F)c2)o1	i	i	i	i	i	i
CC(=O)Nc1ccc(Nc2ccc3nonc3c2[N+](=O)[O-])cc1	i	i	i	i	i	i
COc1ccc2c(c1OC)C(=O)OC2	i	i	i	i	i	i
Cc1ccc(S(=O)(=O)NC2=NCN(CC(=O)O)CN2)cc1	i	i	i	i	i	i
CC1(C(=O)NCc2ccccc2)CCC(=O)N1CCc1c[nH]c2ccccc12 (centres undefined)	30.6	i	i	i	i	i
O=C(NCCc1ccccc1)C(=O)NCC1OCCN1S(=O)(=O)c1ccc2c(c1)OCCO2 (centres undefined)	i	i	i	19	i	i
O=C(NCCCN1CCCC1)c1ccc2c(Cl)c3c(nc2c1)CCCC3	i	i	i	i	i	i
CCOC(=O)C(Cc1ccc(NC(=O)/C(=C/c2ccc(OC(C)=O)cc2)NC(C)=O)cc1)N1C(=O)c2ccccc2C1=O (centres undefined)	i	i	27	i	i	i
CCCNS(=O)(=O)c1cccc(C(=O)OCc2cc(=O)oc3cc(OC)ccc23)c1	i	i	i	16	i	i
C=CCn1c(SCC#N)nc2sc(CC)cc2c1=O	i	i	34	i	i	i
CC(Oc1ccc(Br)cc1)C(=O)Nc1ccc(S(=O)(=O)N(C)C2CCN(C)CC2)cc1 (centres undefined)	57	i	67	55	55	i
CC(C)(C)OC(=O)NCCCC[C@H](NC(=O)c1nc[nH]c1C(=O)N[C@@H](CCCCNC(=O)OC(C)(C)C)C(=O)OC(C)(C)C)C(=O)OC(C)(C)C	i	i	i	i	i	i
O=C(NNC(=O)c1ccccc1F)c1cccc(S(=O)(=O)N2CCc3ccccc32)c1	i	i	37.6	i	i	i
OC1(C#CCCN2CCCCC2)c2ccccc2-c2ccccc21	i	i	99	i	i	i
Cc1ccc(NC(=O)Nc2nnc([C@@H]3C[C@H](O)[C@@H](CO)O3)s2)cc1	i	i	i	i	i	i
COc1ccc(-n2ncc3c(N4CCN(Cc5ccccc5)CC4)ncnc32)cc1	i	i	23	i	i	i
O=C(c1ccc(Cl)c(S(=O)(=O)N2CCc3ccccc32)c1)N1CCN(c2ccccc2O)CC1	i	i	25	i	i	i
CSC1=NSC2=NC(=O)/C(=C/c3coc4ccc(O)cc4c3=O)C(=N)N12	34.9	i	34.2	27.2	41.5	i
CC(C)(C)OC(=O)CNC(=O)c1nc[nH]c1C(=O)NCc1ccccc1	i	i	i	i	i	i
CCOc1ccc(C(=O)Nc2nnc(C3=COCCO3)o2)cc1	i	i	i	i	i	i
COc1ccc(-n2c(-c3ccccc3)nc(=S)c3c2CCCC3)cc1	i	i	i	i	i	i
CCCCNc1c(-c2cccc(-c3cc(C(C)=O)cs3)c2)nc2ccc(C)cn12	i	i	37	i	i	i
